Compounds without any hit were thinned out: in the full panel of roughly 83,000, 20% have a hit.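 Interpretation: 100, growth as untreated; towards 0, rising growth inhibition; 0, no net growth; 0 to -100, cell death. Compounds scoring below 10 were considered active.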 The source made the active and inactive calls.
Assays:
Test in all cases: NCI-60 one-dose screen, 48 h (100 = growth as untreated, 0 = no growth, -100 = all killed)
Details in all cases: 10 µM unless noted
T-47D breast = test system: T-47D breast
BT-549 breast = test system: BT-549 breast
MDA-MB-435 melanoma = test system: MDA-MB-435 melanoma
SW-620 colon = test system: SW-620 colon
MCF7 breast = test system: MCF7 breast
HCT-116 colon = test system: HCT-116 colon
HCC-2998 colon = test system: HCC-2998 colon
KM12 colon = test system: KM12 colon

Measured: growth

CCSC1=NC2C(N(CC)C(=O)N2CC)N1/N=C/C=C/c1ccccc1[N+](=O)[O-] (stereo not drawn)
active: MDA-MB-435 melanoma -37.4% | HCT-116 colon 4.16%
inactive: T-47D breast 63.3% | BT-549 breast 10.1% | SW-620 colon 16.7% | MCF7 breast 12.3% | HCC-2998 colon 11% | KM12 colon 10.1%

Cc1ccc(-c2c(-c3ccccc3)c(=O)oc3ccc(C)cc23)cc1
inactive: T-47D breast 84.3% | BT-549 breast 108% | MDA-MB-435 melanoma 103% | SW-620 colon 99.5% | MCF7 breast 116% | HCT-116 colon 72.8% | HCC-2998 colon 90.5% | KM12 colon 92%

O=C1CC(N2C(=O)/C(=C/C(Cl)=C\c3ccc([N+](=O)[O-])cc3)SC2=S)C(=O)N1c1ccc(O)cc1 (stereo not drawn)
active: BT-549 breast -17.3% | MDA-MB-435 melanoma -12% | SW-620 colon 0.226% | MCF7 breast -11.6% | HCT-116 colon -31.2% | HCC-2998 colon -81.6% | KM12 colon -72.4%
inactive: T-47D breast 17.2%

CCOC(=O)/C=C/c1cc2cc(-c3csc4ccccc34)ccc2[nH]1
inactive: T-47D breast 55% | BT-549 breast 69.6% | SW-620 colon 46.4% | MCF7 breast 34.6% | HCT-116 colon 60.1% | HCC-2998 colon 33.4% | KM12 colon 23.2%
active: MDA-MB-435 melanoma -10.4%

COc1cc(C(=O)/C=C/c2c(C(F)(F)F)nc3sccn23)cc(OC)c1OC
inactive: MDA-MB-435 melanoma 12.6%
active: T-47D breast -22.7% | BT-549 breast -14.2% | SW-620 colon -21.2% | MCF7 breast 6.82% | HCT-116 colon -85.3% | HCC-2998 colon -0.607% | KM12 colon -75.6%

COc1cccc(-c2nn(-c3ccccc3)cc2-c2ccnc(NCCNC(=O)c3ccccc3)c2)c1
inactive: T-47D breast 19.4% | BT-549 breast 38.4% | MDA-MB-435 melanoma 65.4% | SW-620 colon 77.2% | MCF7 breast 62.5% | HCT-116 colon 44.3% | HCC-2998 colon 71.2% | KM12 colon 57.3%

c1ccc2cc3nc4cc5ccccc5cc4nc3cc2c1
inactive: T-47D breast 94.3% | BT-549 breast 105% | MDA-MB-435 melanoma 119% | SW-620 colon 84.1% | MCF7 breast 81.9% | HCT-116 colon 72.3% | HCC-2998 colon 96.4% | KM12 colon 85.4%

CCOC(=O)c1c2c(n3ccc(NC(=O)OC(C)(C)C)cc13)C(=O)c1ncccc1C2=O
active: T-47D breast 5.16% | BT-549 breast -36.7% | MDA-MB-435 melanoma -62.2% | SW-620 colon -74.9% | MCF7 breast -72.2% | HCT-116 colon -65.8% | HCC-2998 colon -59.4% | KM12 colon -46.4%

COC(=O)c1c2c(c[n+]([O-])c1C)C(=O)C=CC2=O
inactive: BT-549 breast 71.4% | HCC-2998 colon 88.1% | KM12 colon 98.7%
active: T-47D breast -11.9% | MDA-MB-435 melanoma -81.8% | SW-620 colon 0.106% | MCF7 breast -62% | HCT-116 colon -9.77%

Cc1nn(-c2ccccc2)c(Oc2ccc(Cl)cc2)c1/C=N\N=c1/sc2ccccc2n1C
inactive: T-47D breast 66.4% | BT-549 breast 84.1% | MDA-MB-435 melanoma 97.2% | SW-620 colon 77.8% | MCF7 breast 85% | HCT-116 colon 73.2% | HCC-2998 colon 103% | KM12 colon 94.6%

CCc1ccccc1-n1c(-c2ccc(Cl)cc2)cc(-c2ccc(OC)cc2)c(C#N)c1=O
inactive: T-47D breast 92.3% | BT-549 breast 154% | MDA-MB-435 melanoma 89% | SW-620 colon 104% | MCF7 breast 85.6% | HCT-116 colon 94.6% | HCC-2998 colon 109% | KM12 colon 87.7%

CC1(C)CC[C@]2(C(=O)N3CCOCC3)CC[C@]3(C)C(=CC[C@@H]4[C@@]5(C)CC[C@H](OC(=O)c6cccnc6)C(C)(C)[C@@H]5CC[C@]43C)[C@@H]2C1
inactive: T-47D breast 54.7% | BT-549 breast 72.3% | MDA-MB-435 melanoma 70.2% | SW-620 colon 45.4% | MCF7 breast 67.4% | HCT-116 colon 31.8% | HCC-2998 colon 58.7% | KM12 colon 53.5%

CCCCCS(=O)(=O)Nc1ccc(C(=O)O)cc1
inactive: T-47D breast 89.2% | BT-549 breast 107% | MDA-MB-435 melanoma 106% | SW-620 colon 106% | MCF7 breast 97% | HCT-116 colon 102% | HCC-2998 colon 114% | KM12 colon 103%

Cc1ccc(-n2nc3c(c(C#N)c2=O)CC(c2ccccc2Cl)C([N+](=O)[O-])=C3O)cc1 (stereo not drawn)
inactive: T-47D breast 73.4% | BT-549 breast 103% | MDA-MB-435 melanoma 102% | SW-620 colon 109% | MCF7 breast 94% | HCT-116 colon 63.8% | HCC-2998 colon 113% | KM12 colon 106%

COc1ccc(-c2nc(SCCC(C)C)nc(N/N=C\c3cccc(Cl)c3)c2C#N)cc1
inactive: T-47D breast 59.7% | BT-549 breast 85.5% | MDA-MB-435 melanoma 88.5% | SW-620 colon 54.4% | MCF7 breast 73.3% | HCT-116 colon 33.3% | HCC-2998 colon 92.2% | KM12 colon 90.6%

CCN1C(=O)N(CC)C2Nn3c(s/c(=C\c4cccc([N+](=O)[O-])c4)c3=O)=NC21 (stereo not drawn)
active: MDA-MB-435 melanoma -36.8%
inactive: T-47D breast 59.5% | BT-549 breast 58.5% | SW-620 colon 36.4% | MCF7 breast 35% | HCT-116 colon 23.6% | HCC-2998 colon 87.7% | KM12 colon 26.7%

O=C(CC(SCc1ccccc1)c1ccccc1)c1ccccc1 (stereo not drawn)
inactive: T-47D breast 74.7% | BT-549 breast 94% | MDA-MB-435 melanoma 84.6% | SW-620 colon 83.5% | MCF7 breast 14.6% | HCT-116 colon 37.2% | HCC-2998 colon 99.9% | KM12 colon 84.8%

CCN1C(=O)N(CC)C2Nn3c(s/c(=C\c4ccc(Cl)cc4Cl)c3=O)=NC21 (stereo not drawn)
inactive: T-47D breast 76.9% | BT-549 breast 38.6% | SW-620 colon 30.4% | MCF7 breast 28.9% | HCT-116 colon 15.2% | HCC-2998 colon 73.9% | KM12 colon 13.1%
active: MDA-MB-435 melanoma -40.7%

CC1=C([Se]CC(OC(=O)[C@@H](CO)NC(=O)OC(C)(C)C)C(=O)NC(C)(C)C)C(=O)c2ccccc2C1=O (stereo partly drawn)
active: T-47D breast -54.1% | BT-549 breast -100% | MDA-MB-435 melanoma -82.4% | SW-620 colon -85.9% | MCF7 breast -72.6% | HCT-116 colon -100% | HCC-2998 colon -89.9% | KM12 colon -77.7%

CC1OC(O[C@H]2/C=C/C=C/C=C/C=C/C=C/C=C/C=C/[C@H](C)[C@@H](O)[C@@H](C)[C@H](C)OC(=O)CC(O)CC(O)CCC(O)C(O)CC(O)C[C@]3(O)C[C@H](O)C(C(=O)O)C(C2)O3)C(O)[C@H](N)C1O (stereo partly drawn)
active: MDA-MB-435 melanoma -69.5% | SW-620 colon -24.9% | HCT-116 colon -38.1%
inactive: T-47D breast 54.3% | BT-549 breast 36.6% | MCF7 breast 28.8% | HCC-2998 colon 53.5% | KM12 colon 41.6%

O=[N+]([O-])c1ccc(-c2cc(-c3ccc(Nc4nc(Nc5ccc(Cl)cc5)nc(Nc5ccc(Cl)cc5)n4)cc3)no2)cc1
inactive: T-47D breast 97.2% | BT-549 breast 103% | MDA-MB-435 melanoma 103% | SW-620 colon 96.6% | MCF7 breast 83.1% | HCT-116 colon 83.7% | HCC-2998 colon 78.2% | KM12 colon 105%

c1cc2ccc3cc2cc1CNCCOCCNCc1ccc2ccc(cc2c1)CNCCOCCNC3
inactive: BT-549 breast 99.6%
active: T-47D breast -23.8% | MDA-MB-435 melanoma -90.2% | SW-620 colon 2.45% | MCF7 breast -17.1% | HCT-116 colon -4.41% | HCC-2998 colon -57.4% | KM12 colon -39%

COC(=O)/C=C1\S/C(=N\NS(=O)(=O)c2ccc(C)cc2)N(c2ccccc2)C1=O
inactive: T-47D breast 99.2% | BT-549 breast 115% | MDA-MB-435 melanoma 102% | SW-620 colon 106% | MCF7 breast 94.5% | HCT-116 colon 103% | HCC-2998 colon 121% | KM12 colon 101%

COc1ccc(-c2nc3c(N)c(CO)c(C)nc3o2)cc1
inactive: T-47D breast 90.9% | BT-549 breast 118% | MDA-MB-435 melanoma 103% | SW-620 colon 118% | MCF7 breast 86.1% | HCT-116 colon 103% | HCC-2998 colon 87% | KM12 colon 96.5%

CCCCCCCOc1c(OC)cc(C2CC(=O)Nc3c2c(C)nn3-c2nc3ccccc3[nH]2)cc1OC (stereo not drawn)
active: BT-549 breast 6.89% | MDA-MB-435 melanoma -27.6% | SW-620 colon 3.05% | MCF7 breast 6.22% | HCT-116 colon 4.4% | KM12 colon 1.11%
inactive: T-47D breast 11.8% | HCC-2998 colon 79.2%

COc1cc(/C=C/C(=O)c2c(C)nc3ccccc3c2C)ccc1OCCCN1CCN(C(=O)c2ccco2)CC1
inactive: T-47D breast 67.7% | BT-549 breast 86.3% | MDA-MB-435 melanoma 61.6% | SW-620 colon 68.3% | MCF7 breast 75.4% | HCT-116 colon 76.6% | HCC-2998 colon 46.5% | KM12 colon 98%

Cc1cc(N2CCCC2)nc(NCc2cc(Nc3ccnc4cc(Cl)ccc34)ccc2F)n1
inactive: BT-549 breast 55.2%
active: T-47D breast -54.7% | MDA-MB-435 melanoma -96.1% | SW-620 colon -71.1% | MCF7 breast -56.1% | HCT-116 colon -76.3% | HCC-2998 colon -74.9% | KM12 colon -58.8%

CCc1c2c(nc3ccc(OC(=O)OCc4ccc(B5OC(C)(C)C(C)(C)O5)cc4)cc13)-c1cc3c(c(=O)n1C2)COC(=O)[C@]3(O)CC
active: T-47D breast 7.4% | MDA-MB-435 melanoma -28.3% | SW-620 colon 5.3% | MCF7 breast 2.63% | HCC-2998 colon 2.03% | KM12 colon 0.859%
inactive: BT-549 breast 13.2% | HCT-116 colon 14.5%

CCOP(=O)(OCC)C1CP(=O)(c2ccccc2)CC(C)=C1Cl (stereo not drawn)
inactive: T-47D breast 102% | BT-549 breast 129% | MDA-MB-435 melanoma 110% | SW-620 colon 105% | MCF7 breast 102% | HCT-116 colon 91.5% | HCC-2998 colon 102% | KM12 colon 109%

Cn1c2c(c3ccc(Cl)c(Cl)c31)C(C#N)C1(CCNCC1)NC2=O (stereo not drawn)
active: MDA-MB-435 melanoma 5.97% | MCF7 breast -12.3% | HCC-2998 colon -17.8%
inactive: T-47D breast 46.8% | BT-549 breast 45% | SW-620 colon 30.5% | HCT-116 colon 13% | KM12 colon 31.7%

Cc1nn(-c2ccccc2)c(Cl)c1/C=C(/NC(=O)c1ccccc1)c1nc2ccccc2[nH]1
inactive: T-47D breast 86.7% | BT-549 breast 93.5% | MDA-MB-435 melanoma 91.5% | SW-620 colon 105% | MCF7 breast 93.1% | HCT-116 colon 86.6% | HCC-2998 colon 131% | KM12 colon 107%

— PubChem BioAssay (NCI)
